# In PMC12548414:
# Out of some 1,600 compounds screened, about 20 (1%) showed an effect of 50% or more. The sample as a whole holds a higher share of strong results than the screen did.
# Tested on: T1, E. coli pLC1021 (luc-trpAt trans-translation reporter)
# T1 construct: pLC1021 luc-trpAt reporter strain
# Design: species or system Escherichia coli pLC1021; luc-trpAt non-stop luciferase reporter; luminescence rises when trans-translation is inhibited; normalized to KKL-35 and DMSO
# Details: reporter signal, KKL-35 = 100%; rise means trans-translation inhibition; 2 h, 20 µM
# Description: The luciferase screen was performed as previously described ([16]). […] 48 µL of cells was transferred to white 96-well plates, and 2 µL DMSO or 20 µM compound, or 20 µM KKL-35 was added. Plates were sealed with adhesive film, vortexed gently to mix, and incubated at room temperature for 2 h. 50 µL Bright-Glo reagent (Promega, Madison, WI) was added to each well, and the plates were sealed with adhesive film, vortexed vigorously, and incubated for an additional 10 min at room temperature. Luminescence was measured at 560 nm using a SpectraMax i3 microplate reader and readings for each plate were normalized to the average of three KKL-35-treated wells (positive control) and three DMSO-treated wells (negative control) within the plate to correct for plate-to-plate and day-to-day variations. Results from at least two biological repeats were averaged, and GraphPad Prism was used to plot the data. We screened a library of 1,601 anti-tubercular small molecules for their ability to inhibit trans-translation using a luciferase reporter in Escherichia coli. In this luc-trpAt reporter, the firefly luciferase gene has a trpA transcriptional terminator before the stop codon, such that luciferase is translated from a non-stop mRNA ([16]). When trans-translation is active, the luciferase will be tagged and degraded, but when trans-translation is inhibited, active luciferase will accumulate, resulting in a luminescent signal when luciferin is added. Luciferase activity was measured after growth in the presence of compounds from the library at 20 µM, using the known trans-translation inhibitor KKL-35 as a positive control (Fig. 1A) ([16], [17]). Compounds with activity one standard deviation above the median were scored as positive (Fig. S1 and Table S1).
row,SMILES,% activation [%]
1,CCc1ccc(CCC(=O)Nc2ccc(C)cc2)o1 [KKL-1248],0
2,Cc1ccc2nc(C(F)(F)F)c(C(=O)NCc3cccc(OC(C)C)c3)n2c1 [KKL-1772],2
3,CCOc1ccc(NC(=O)CSc2nc3ccc([N+](=O)[O-])cc3s2)cc1 [KKL-1417],0
4,CCOC(=O)c1cnc(-n2nc(C)cc2C)nc1Nc1ccc(N(C)C)cc1 [KKL-0889],0
5,CCOC(=O)c1ccc(NC(S)=Nc2ccc(Oc3ccccc3)cc2)cc1 [KKL-1317],0
6,Cc1ccc2cc3c(nc2c1C)OC(=O)N(C1CCCC1)C3 [KKL-0690],1
7,Cc1cc(=O)oc2cc(OCC(=O)OC3CCCCC3)ccc12 [KKL-1250],7
8,COc1ccccc1N1C(=O)c2cccc3cc([N+](=O)[O-])cc(c23)C1=O [KKL-1508],0
9,Cn1nc(-c2ccc3ccccc3c2)cc1[C@H]1CN2CC[C@H]1C[C@@H]2COC(=O)Nc1cccc(C(F)(F)F)c1 [KKL-0323],0
10,Nc1cccnc1Nc1ccc(C(F)(F)F)cc1 [KKL-1711],4
11,Cc1ccc(Nc2c(-c3ccccn3)nc3ccc(C)cn23)cc1 [KKL-1199],4
12,O=C(/C=C/c1cccc(C(F)(F)F)c1)Nc1cccc(C(F)(F)F)c1 [KKL-1369],0
13,c1cnc(N2CCN(c3nncc(-c4ccc(C5CCCCC5)cc4)n3)CC2)cn1 [KKL-0667],0
14,CCOC(=O)/C(C#N)=C/c1ccc(-c2ccc(F)cc2)o1 [KKL-0788],0
15,COc1ccc(C(=O)NC(=S)Nc2ccc(N3CCCCC3)cc2)cc1OC [KKL-1472],0
16,COc1cccc(O)c1CN1CCC(C(=O)Nc2ccc(-c3cccc(C)c3)cc2)CC1 [KKL-0508],0
17,Cc1nc(-c2ccccc2Br)cc([C@H]2CN3CC[C@H]2C[C@@H]3CNC(=O)c2ccc(C(C)(C)C)cc2)n1 [KKL-1598],0
18,O=C(CC12CC3CC(CC(C3)C1)C2)Nc1cccc(C(F)(F)F)c1 [KKL-1282],0
19,O=C(CSc1ccccc1)Nc1ccc(-c2nc3ccccc3c(=O)o2)cc1 [KKL-0595],1

row,SMILES,% activation [%]
1,CC1CCc2sc3ncnc(NCCc4ccccc4)c3c2C1 (centres unmarked) [KKL-0868],2
2,CC(C)(C)c1ccc(C(=O)Nc2ccc(NC(=S)NC(=O)c3cccs3)cc2)cc1 [KKL-0310],0
3,Cc1cc(NCc2ccccn2)n2ncc(-c3ccccc3)c2n1 [KKL-0947],0
4,Nc1cccnc1Nc1ccc(Cl)cc1 [KKL-1858],0
5,COc1ccc(-c2cncc(-c3cc(N4CCN(CCO)CC4)nc(-c4ccccc4)n3)c2)cc1 [KKL-1682],0
6,O=C(Nc1ccc(Cl)cc1)c1cc2c(cc1O)[nH]c1ccccc12 [KKL-0896],102
7,Oc1cccc2ccc(/C=C/c3cccc(F)c3)nc12 [KKL-1464],18
8,CCOC(=O)c1ccc(NC(=O)c2ccc(C)s2)cc1 [KKL-0584],0
9,c1cnc2c(c1)ccc1cccnc12 [KKL-0825],8
10,O=C(Nc1ccn(Cc2ccc(Cl)cc2)n1)c1ccc2c(c1)OCO2 [KKL-0566],0
11,OC(CN1CCC(O)(c2ccc(F)cc2)CC1)c1ccc(-c2ccccc2)cc1 (stereo not drawn) [KKL-0933],0
12,Cc1cc(C)c(-n2cccn2)c(CN(CCCn2ccnc2)Cc2ccc(F)cc2)c1 [KKL-1032],8
13,Cc1cnc(N2CCN[C@@H](Cc3ccccc3)C2)nc1Oc1ccc(-n2ccnc2)cc1 [KKL-1724],6
14,CCC(C)NCCCOc1ccc(Cl)c2ccccc12 (centres unmarked) [KKL-1428],0
15,Cc1ccccc1/C=C/c1ccc2cccc(O)c2n1 [KKL-0432],11
16,Oc1ccc(Br)c2cccnc12 [KKL-0093],371
17,Cc1nn(-c2ccccc2)c2c1C(c1ccc(O)c(O)c1)N1C(=N2)C(Nc2ccccc2)=Nc2ccccc21 (centres unmarked) [KKL-0996],0
18,CSc1ccc(-c2nnc(NC(=O)c3ccc(Cl)s3)o2)cc1 [KKL-1706],50
19,CCN(CC)c1ccc(NC(S)=NCCc2ccc(OC)c(OC)c2)cc1 [KKL-1550],0

row,SMILES,% activation [%]
1,COc1ccccc1C1(O)CCN(Cc2cnn(-c3ccc(C)cc3)c2)CC1 [KKL-0553],7
2,COc1ccc(OC)c(NC(=O)Nc2ccc(Cl)c(C(F)(F)F)c2)c1 [KKL-1544],0
3,O=C(Nc1nc(-c2ccccn2)cs1)c1ncc(Cl)c(Cl)c1Cl [KKL-0390],10
4,Nc1nc(N)c2c(Sc3ccc4ccccc4c3)cccc2n1 [KKL-1710],0
5,CC(=O)Nc1ccc2cccc(O)c2n1 [KKL-0957],55
6,O=C(NCc1cnn(-c2cccc(F)c2)c1)c1cc(COc2cccc3cccnc23)on1 [KKL-0634],2
7,CCCCCn1c(=O)c(C(=O)Nc2nc3ccccc3[nH]2)c(O)c2ccccc21 [KKL-1004],7
8,O=C(Nc1ccc2c(c1)OCCO2)c1cccc2nc3ccccc3nc12 [KKL-0843],0
9,CN(C)c1ccc(N=Nc2nc3ccccc3n2C)cc1 [KKL-1056],0
10,Cc1ccc(-n2cc(CN(C)Cc3cc(C)[nH]n3)c(-c3ccc(F)cc3)n2)cc1 [KKL-0319],0
11,Cc1nn2c(O)cc(C(C)(C)C)nc2c1-c1ccccc1 [KKL-0891],17
12,Cc1nc2ccccn2c1C(=O)Nc1ccc(C(C)(C)C)cc1 [KKL-1770],0
13,CCCOC(=O)CSc1nnc(-c2cc(OC)c(OC)c(OC)c2)o1 [KKL-1095],0
14,O=C(Nc1ccc(Cl)cc1)Nc1ccc(F)c(F)c1 [KKL-1350],0
15,CCCc1cc2c(=O)c(-c3ccc4c(c3)OCCCO4)coc2cc1OCC(=O)OCC [KKL-1419],0
16,FC(F)(F)c1cccc(-n2cc(-c3ccccc3)c3c(NCc4cccnc4)ncnc32)c1 [KKL-1573],0
17,COC(=O)COc1ccc(NC(=O)c2ccccc2I)cc1 [KKL-1569],0
18,Cc1cc(CN2CCC(O)(c3ccccc3)C2)ccc1N1CCCC1 (centres unmarked) [KKL-0330],0
